Source: PubChem BioAssay (several laboratories)
KKLEB cytotox: CF airway cell cytotoxicity counter-screen | KKLEB CF airway cells viability, ATPlite luminescence, overnight; active compounds read low; cells stimulated with P. aeruginosa culture filtrate | activity change (cytotoxicity), % at 5 µM | 360,000 compounds, 0.36% hits;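 active = corrected activity change at or below -50% at 5 µM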
Peg3 promoter: Peg3 promoter activity inhibition. inhibition, % at 20 µM. 360,000 compounds, 1.7% hits. HeLa PEG-Prom luciferase reporter, luminescence, overnight. AID 588405;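 active = inhibition of at least 50% at 20 µM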
MITF TRPM1 inh: MITF TRPM1 promoter inhibition in SK-MEL-5 cells; inhibition, % at 12.5 µM; SK-MEL-5 TRPM1 promoter luciferase, 24 h; AID 488899; 330,000 compounds, 0.83% hits;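 active = mean inhibition across replicates of 60% or more, whatever share of single replicates reaches that level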
Shn3 3UTR inh: Schnurri-3 reporter inhibition in Clone20 osteoblasts; Clone20 osteoblast Shn3 3'UTR firefly luciferase, 24 h; inhibition, % at 12.5 µM; 360,000 compounds, 0.52% hits; AID 588674;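 active = mean inhibition of at least 75% with every replicate also reaching 75%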;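 also: 0% = median of neutral control wells and 100% = pilot-screen positive control compound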
HIF-2a block: HIF-2a inhibition | 360,000 compounds, 0.72% hits | 786-0 RCC cells HIF-2a reporter, luciferase luminescence, overnight | inhibition, % at 18.8 µM;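 active = inhibition of the luminescence signal of 40% or more relative to plate controls, in a single-dose primary screen at 18.75 µM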
CF NFkB inh: cystic fibrosis NF-kB activation inhibition | inhibition, % at 5 µM | 360,000 compounds, 0.86% hits | KKLEB NF-kB-GFP reporter, PAF-induced, GFP fluorescence overnight | AID 588850;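 active = at least 50% inhibition at 5 µM, scaled per plate between neutral and stimulator controls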;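 also: PAF is a Pseudomonas aeruginosa culture filtrate used as stimulus; plate controls were PAF-stimulated DMSO wells for no effect and unstimulated DMSO wells for full effect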
An asterisk follows results filed as active; . = no result given. An excerpt weighted towards active compounds, which were near 2.8% of everything screened.

SMILES	KKLEB cytotox	Peg3 promoter	MITF TRPM1 inh	Shn3 3UTR inh	HIF-2a block	CF NFkB inh
O=C(C1CCN(S(=O)(=O)c2c(Cl)cccc2Cl)CC1)N1CCCCCCC1	-6.4	6.2	-7.2	-0.7	11.5	6.8
C[N+](C)(C)C[C@H](O)CC(=O)[O-]	16.2	7.0	-1.9	4.4	5.3	-22.6
Cc1ccc(N2CC(C(=O)NCc3n[nH]c(=O)c4ccccc34)CC2=O)cc1 (stereo not drawn)	2.2	-5.9	0.4	-5.6	6.8	-13.0
COC(=O)c1c(NC(=O)c2ccc(C(=O)c3ccccc3)cc2)sc2c1CC(C)(C)NC2(C)C	-21.1	94.0*	.	-28.6	6.6	12.6
O=c1oc(-c2ccccc2)cc2ccccc12	2.0	-278.8	.	-54.9	-263.9	-67.5
CCCCn1c(N)c(N(CCC(C)C)C(=O)COC(=O)c2ccc([N+](=O)[O-])s2)c(=O)[nH]c1=O	1.1	30.8	80.1*	-4.9	-19.1	19.6
CC(C)C[C@H](NC(=O)c1nc[nH]c1C(=O)NC(c1ccccc1)c1ccccc1)C(=O)OC(C)(C)C	-1.9	84.2*	8.6	28.4	34.7	33.8
CCn1cc(CNCc2cn(C)nc2-c2ccc(C3CCCCC3)cc2)cn1	7.7	67.7*	3.5	-4.3	2.2	-5.0
CC(C)=CCC/C(C)=C/CNC(=O)C[C@H]1C[C@H](C(=O)N2CCCCC2)[C@@]2(C)c3[nH]c4cc(CCC(=O)N(C)C)ccc4c3CCN2C1=O	14.9	17.9	33.7	75.7	1.6	4.1
CC(=O)N1CCc2cc(Br)cc(S(=O)(=O)NCCCN(C)Cc3ccccc3)c21	-4.9	-12.0	-5.6	4.0	15.3	7.2
COc1ccc(-c2c3c(nc4sc5c(Cl)nc(C)nc5c24)CCC3)cc1	1.7	108.8*	47.2	0.4	-1.9	-5.9
O=C(Nc1ccccc1)Nc1cc(OCC(F)(F)F)cc(OCC(F)(F)F)c1	-50.7*	41.9	85.5*	93.4*	-13.5	45.9
CCc1ccc2c(c1)NC(=O)C2(C)Cc1cccc(F)c1 (stereo not drawn)	-3.6	14.9	.	-3.3	9.2	5.2
O=C(COC(=O)/C=C/c1ccc(Cl)cc1Cl)NCC1CCCO1 (stereo not drawn)	-22.9	8.6	14.1	6.3	-5.5	26.6
O=C1CC2(CCN(C(=O)c3ccccc3F)CC2)Oc2ccccc21	-6.9	13.0	-5.9	87.3*	13.0	13.6
CCCCN(C(=O)c1ccc(N(C)S(=O)(=O)c2ccc(C)cc2)cc1)c1c(N)n(CC(C)C)c(=O)[nH]c1=O	2.7	7.0	-10.4	-21.3	3.4	5.7
CCOC(=O)c1c(N2C(=O)Nc3ccccc3N2O)sc2c1CCCC2	1.1	7.8	-3.3	0.4	16.9	-4.3
Cc1cc([N+](=O)[O-])ccc1NC(=O)CN1C2CCC1CC(NC(=O)NC13CC4CC(CC(C4)C1)C3)C2 (stereo not drawn)	-7.1	25.3	36.5	75.7	14.4	0.4
CC1=C(/C=C/C(=O)O)C(C)(C)CCC1	-16.3	10.1	4.8	0.6	4.0	7.6
CC1CCC(NC(=O)CCN2C(=O)C3C4C=CC(C4)C3C2=O)CC1 (stereo not drawn)	-6.3	-18.5	-2.4	-2.1	-6.4	5.7
CCCCCn1c(N2CCC(Cc3ccccc3)CC2)nc2c1c(=O)[nH]c(=O)n2C	-7.8	64.2*	6.5	52.4	-59.6	20.8
C#CCOC(=O)CN1C(=O)c2cccc3cccc(c23)C1=O	-0.6	-15.3	3.6	-16.0	-92.7	-37.1
OC(c1cc(-c2ccc(Cl)cc2)nc2ccccc12)C1CCCCN1 (stereo not drawn)	-11.6	108.9*	-6.7	9.8	-19.9	18.3
CC(C)CCC(O)(c1ccccc1)C(CN1CCOCC1)c1ccccc1 (stereo not drawn)	-4.7	22.5	-0.3	24.3	14.7	1.6
O=C(Nc1cccc(Cl)c1)c1nc[nH]c1C(=O)NCCCNC(=O)c1[nH]cnc1C(=O)Nc1cccc(Cl)c1	5.1	56.6*	-11.3	9.4	8.0	-13.1
SMILES	KKLEB cytotox	Peg3 promoter	MITF TRPM1 inh	Shn3 3UTR inh	HIF-2a block	CF NFkB inh
CC(C)(C)c1ccc(OCCCCCCN2CCNCC2)cc1	-18.9	64.3*	25.3	25.6	10.5	6.6
COC(=O)c1ccccc1COc1cccn2c(N(C)C(=O)CCC3CCCC3)c(C)nc12	-11.9	12.0	.	23.7	8.8	26.2
CN1CCN(c2ccc(-c3cc(NC=O)c4ncc(-c5ccc(F)c(Cl)c5)n4c3)cc2)CC1	-11.9	96.4*	.	-50.2	-143.1	-8.7
O=C(CNc1cccc2ccccc12)N/N=C/c1ccc([N+](=O)[O-])o1	6.6	0.2	75.2*	14.6	-68.1	-19.1
CCCCC[n+]1ccn(C2=C([O-])c3ccccc3C(=O)/C2=N\S(=O)(=O)c2ccc(Br)cc2)c1	7.2	15.4	85.0*	-7.0	11.9	30.4
C(=C\c1ccccc1)/C=N/Nc1nc(N2CCCCC2)nc(N2CCCCC2)n1	-15.9	51.0*	-7.3	20.9	0.6	-1.5
Fc1ccc(CNC(=S)Nc2cccc(C(F)(F)F)c2)cc1	-0.1	68.6*	-1.4	-0.6	1.5	1.7
COc1ccccc1-c1cc(C(=O)NC2CCN(C)CC2)c2ccc(Cl)c(C)c2n1	-31.5	105.3*	7.7	19.6	7.2	12.6
CC1Cc2ccccc2N1C(=O)COC(=O)c1c2c(nc3ccccc13)CCCCC2 (stereo not drawn)	-6.3	50.9*	-2.4	10.1	-25.3	42.8
CC[C@H](C)Cc1cn([C@@H](CCCCNC(=O)OC(C)(C)C)C(=O)NCCCCCCCCCCC(=O)N2CCN(C(=O)OC(C)(C)C)CC2)nn1	-7.2	26.3	68.2*	68.9	0.7	0.3
C[C@@H](NC(=O)[C@@H]1CCCN1C(=O)[C@@H]1CCCN1C(=O)c1ccc(Cl)cc1)c1ccccc1	.	.	.	.	9.5	.
O=C(NCCO)c1nc(C(=O)c2ccccc2)c2ccccc2n1	24.0	7.9	12.0	-6.9	16.2	-15.5
COc1cccc(CNC(=O)CSc2nc(=O)n(Cc3ccncc3)c3c2CCC3)c1	-8.0	2.2	-0.2	-2.6	4.7	2.7
CCOC(=O)C1(CCOc2ccccc2)CCN(Cc2ccc(OC)c(COC)c2)CC1	0.5	11.4	20.5	88.5*	20.5	-10.5
Cc1c(Cl)ccc2c(C(=O)NCCN3CCCCC3)cc(-c3ccccn3)nc12	-4.1	68.0*	12.6	-10.8	-6.3	3.1
COc1ccc(-c2cc(=O)c3cc(OC)ccc3o2)cc1	-51.1*	-85.2	22.8	41.2	-88.9	-12.8
Cc1nn(-c2ccccc2)c(N2CCCC2)c1/C=N/NC(=O)c1cc(-c2ccccn2)nc2ccccc12	-6.7	56.8*	8.2	15.0	16.2	40.4
CCN(CC)CCNC(=O)c1ccc(NC(=O)c2cn(-c3ccc(F)cc3)nc2-c2cccc(OC)c2)cc1	-19.4	101.5*	98.1*	-9.3	-17.4	-16.0
